Measured values: PubChem BioAssay (NCI)
“And” between values parts separate entries of the source, which are not always exact repeats. Equal entries are not always repeated. The panel holds about 79,000 compounds, 15% with a hit somewhere; the sample as a whole holds those more often. Rule as the data show it: active = growth inhibition above about 70%; inactive = the rest.

Columns and labels:
[1] = NCI Yeast Anticancer Drug Screen. Data for the rad50 strain (AID 155);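 also: 0% = growth of vehicle-only cultures of the same strain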; details: S. cerevisiae rad50 strain growth inhibition, stronger effect = higher value; at 50.0 µM unless noted
In short: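 Cells are treated with compound, grown, and their growth is then scored against vehicle-only cultures of the same repair-deficient yeast strain.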

[2] = NCI Yeast Anticancer Drug Screen. Data for the mec2-1 strain (AID 157); details: S. cerevisiae mec2-1 strain, stronger effect = higher value; at 50.0 µM unless noted
In short: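 Mutant yeast (mec2-1) grown with compound; growth inhibition relative to vehicle control reported.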

[3] = NCI Yeast Anticancer Drug Screen. Data for the sgs1 mgt1 strain (AID 161);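 also: 0% = growth of cultures given vehicle only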; details: S. cerevisiae sgs1 mgt1 strain, stronger effect = higher value; at 50.0 µM unless noted
In short: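 Compounds are added to genetically altered yeast, and growth is compared with cultures given vehicle alone to give percent inhibition.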

[4] = NCI Yeast Anticancer Drug Screen. Data for the cln2 rad14 strain (AID 165);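 also: 0% = growth equal to vehicle treated cultures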; details: S. cerevisiae cln2 rad14 strain, stronger effect = higher value; at 50.0 µM unless noted
In short: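 Readout is yeast growth inhibition versus vehicle-treated controls, using a strain with cln2 and rad14 alterations exposed to compound.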

[5] = NCI Yeast Anticancer Drug Screen. Data for the bub3 strain (AID 167); details: S. cerevisiae bub3 mutant strain, stronger effect = higher value; at 50.0 µM unless noted
In short: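 Part of a panel of yeast mutants defective in DNA damage repair or cell cycle regulation. Each strain is grown with compound, and inhibition is calculated relative to solvent-treated cultures.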

[6] = NCI Yeast Anticancer Drug Screen. Data for the mlh1 rad18 strain (AID 175); details: S. cerevisiae mlh1 rad18 strain growth inhibition, stronger effect = higher value; at 50.0 µM unless noted
In short: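 Genetically defined yeast (DNA repair-deficient) exposed to compounds; growth inhibition determined relative to vehicle.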

Measured: growth inhibition

COC(=O)NC1C(OC(C)=O)C(OC(C)=O)C(COC(C)=O)OC1n1ccc(NC(C)=O)nc1=O (stereo unspecified)
inactive: [1] 8.65% | [2] 1.4% | [3] 5.9% | [4] 18.6% | [5] 0.15% | [6] 5.1%

Cc1ccc(S(=O)(=O)N2CCC(CCl)N(S(=O)(=O)c3ccc(C)cc3)CC2CCl)cc1 (stereo unspecified)
inactive: [1] 18.1% | [2] 3.6% | [3] 0.95% | [4] -9.05% | [5] 3.45% | [6] 7.8%

CCO/C=C(\C)CC1([N+](=O)[O-])C(=O)c2ccccc2C1=O
inactive: [1] 7.95% | [2] -4.75% | [3] 16.1% | [4] -3.75% | [5] 11.5% | [6] 15.8%

COc1ccc(C(=O)/C=C/N)c(OC)c1
inactive: [1] 17.3% | [2] -25.4% | [3] 5.45% | [4] 20% | [5] 9.35% | [6] 10.9%

CC1CC(C)OC(c2ccccc2Cl)O1 (stereo unspecified)
inactive: [1] 24.6% | [2] 12.4% | [3] 6.3% | [4] -8.1% | [5] 12.7% | [6] 25%

O=C(O)C1CCc2ccccc21 (stereo unspecified)
inactive: [1] -15.8% | [2] -46.5% | [3] -15.2% | [4] -12.2% | [5] -26.6% | [6] -20.1%

CC(C)(C)NC(=O)CCCl
inactive: [1] 16.4% | [2] 14.4% | [3] 16.5% | [4] 5.6% | [5] 1.8% | [6] 41.8%

CC(=O)NCC(C)NC(C)=O (stereo unspecified)
inactive: [1] -16.6% and -6.55% | [2] -37.4% and -15.4% | [3] -34.2% and -27.1% | [4] -6.75% and 7.7% | [5] -14.8% and -2.45% | [6] -15.2% and 8.1%

CN1C2=NC(=O)NC(=O)C23OC3c2ccccc21 (stereo unspecified) (tested in a mixture with another compound)
inactive: [1] 6.35% | [2] 12% | [3] -0.45% | [4] 14.7% | [5] 1.75% | [6] 18.9%

O=C1C=C(Nc2ccccc2)c2ccccc2C1=O
inactive: [1] -1.15% and 24.4% | [2] 16.4% and -8.6% | [3] 11.4% and 25.4% | [4] -14.5% and 19.9% | [5] 33.9% and 14.1% | [6] 15.2% and 12.2%

CCN(CC)CCn1c2cc3c(cc2c(=O)c2cccnc21)OCO3
inactive: [1] -18.1% | [2] -17.6% | [3] -29.4% | [4] 13.8% | [5] -34% | [6] 24.1%

Nn1c(CCCl)nc2c(Br)cc(Br)cc2c1=O
inactive: [1] 13.8% | [2] 2.9% | [3] -2.45% | [4] 3.25% | [5] 12.6% | [6] 8.5%

OCC12c3ccccc3C3c4ccccc4C1C32 (stereo unspecified)
inactive: [1] 10.2% | [2] -17.4% | [3] -4.05% | [4] -31.1% | [5] -18.9% | [6] 0.95%

NC1(CC(=O)O)CCN(Cc2ccccc2)CC1
inactive: [1] 4.05% | [2] 13% | [3] 3.9% | [4] -7.05% | [5] -1.15% | [6] 2.4%

CCOC(C)=Nc1cc(OC)cc2c1NC(=O)CCS2
inactive: [1] -28.9% | [2] -20.1% | [3] -36.6% | [4] -50% | [5] 5.6% | [6] -40.2%

CCOC(=O)C(NC(=O)CC)(Nc1ccc(S(=O)(=O)Nc2nc(C)cc(C)n2)cc1)C(F)(F)F (stereo unspecified)
inactive: [1] -5.6% | [2] -3.4% | [3] 8.55% | [4] 21.6% | [5] 2.5% | [6] 7.65%

CN1CCC(O)CC1
inactive: [1] 7.6% | [2] -23.4% | [3] -11.3% | [4] -0.35% | [5] 6.35% | [6] -3%

CCOC(=O)c1ccc(NC(=S)NC(=O)C(C)Oc2ccccc2)cc1 (stereo unspecified)
inactive: [1] -10.9% | [2] 40% | [3] 44.8% | [4] -21.2% | [5] 37.8% | [6] 25.2%

ClCCOC1CCCCO1 (stereo unspecified)
inactive: [1] -19% | [2] -15.2% | [3] -13.6% | [4] 6.2% | [5] -5.4% | [6] -5.15%

O=CNCC(=O)O
inactive: [1] 15.6% | [2] -3.75% | [3] -15.5% | [4] -0.7% | [5] -2.55% | [6] 7.9%

CC(C)(C)C1CCC2c3c([nH]c4ccccc34)C3C(=O)N(c4cc(Br)cc(Br)c4)C(=O)C3C2C1 (stereo unspecified)
inactive: [1] 14.3% | [2] 9.15% | [3] 7.75% | [4] 18.9% | [5] 21.8% | [6] -46.5%
